Consider 5 molecules from the supplement of paper PMC4022240.

What all share (test): peptide microarray binding signal (635 nm), min-max normalized on array (fraction of array maximum); higher = stronger binding
Experiment [1] has as its target T1, HaloTag-ATRX ADD domain (163-292).
T1 chain: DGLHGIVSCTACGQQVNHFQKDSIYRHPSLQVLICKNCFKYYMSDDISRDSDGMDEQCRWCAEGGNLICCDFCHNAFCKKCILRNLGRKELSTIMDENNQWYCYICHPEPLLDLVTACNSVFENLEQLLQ
As to the method: (§1)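 Histone 13-mer peptides were synthesized as cellulose conjugates with a C-terminal 20-atom PEG linker and printed in triplicate on nitrocellulose. The sequence given is the unmodified backbone; PTMs (Kme1/2/3, Kac, Sph/Tph, Rme/Rme2a/Rme2s, Rcit) are listed in the label and the 'peptide modifications' condition. Slides were probed at 4 °C for 1 h with biotin-labelled (HQ)5-HaloTag reader fusions (ATRX-ADD, ING2-PHD) then streptavidin-Alexa647, or with rabbit histone antibodies then anti-rabbit Alexa647. The mean 635 nm signal of the triplicate spots was scaled 0-1 between the lowest and highest values on each array.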

Experiment [2] deals with HaloTag-ING2 PHD (mouse Ing2 200-280). On the procedure: as §1
For experiment [3], the target named is anti-H3K4me3 antibody ab8580. On the procedure:
as §1

In experiment [4] the target is anti-H3K9me3 antibody ab8898. On the procedure: as §1
The mark [5] stands for this setting: peptide region: H2B 1-13, peptide modifications: H2BK5ac H2BS6ph, binder concentration: 1:2,000 dilution.
Where [6] appears, read: peptide region: H2B 1-13, peptide modifications: H2BK5ac H2BS6ph, binder concentration: 1:10,000 dilution.
[7] abbreviates: peptide region: H2B 7-19, peptide modifications: H2BK11ac H2BK12ac H2BS14ph H2BK15ac H2BK16ac, binder concentration: 1:2,000 dilution.
The mark [8] stands for this setting: peptide region: H2B 7-19, peptide modifications: H2BK11ac H2BK12ac H2BS14ph H2BK15ac H2BK16ac, binder concentration: 1:10,000 dilution.
Where [9] appears, read: peptide region: H2B 7-19, peptide modifications: H2BK11ac H2BS14ph H2BK15ac H2BK16ac, binder concentration: 1:2,000 dilution.
[10] abbreviates: peptide region: H2B 7-19, peptide modifications: H2BK11ac H2BS14ph H2BK15ac H2BK16ac, binder concentration: 1:10,000 dilution.
Where [11] appears, read: peptide region: H2B 7-19, peptide modifications: H2BK11ac H2BK12ac H2BK15ac, binder concentration: 1:2,000 dilution.
[12] abbreviates: peptide region: H2B 7-19, peptide modifications: H2BK11ac H2BK12ac H2BK15ac, binder concentration: 1:10,000 dilution.
The mark [13] stands for this setting: peptide region: H2B 1-13, peptide modifications: H2BK5ac, binder concentration: 1:2,000 dilution.
[14] abbreviates: peptide region: H2B 1-13, peptide modifications: H2BK5ac, binder concentration: 1:10,000 dilution.

± gives the standard deviation.

Regarding PEPAKSAPAPKKG [H2B 1-13 P E P A Kac Sph A P A P K K G], the “peptide microarray binding signal” value stood at 0.00433 ± 0.00028 in experiment [1] (peptide region: H2B 1-13, peptide modifications: H2BK5ac H2BS6ph, binder concentration: 50 nM); 0.00467 ± 0.0018 in experiment [1] (peptide region: H2B 1-13, peptide modifications: H2BK5ac H2BS6ph, binder concentration: 500 nM); 0.00442 ± 0.0003 in experiment [2] (peptide region: H2B 1-13, peptide modifications: H2BK5ac H2BS6ph, binder concentration: 10 nM); 0.00872 ± 0.0029 in experiment [2] (peptide region: H2B 1-13, peptide modifications: H2BK5ac H2BS6ph, binder concentration: 100 nM); 0.00217 ± 0.0016 in experiment [3] (setting [5]); 0.000628 ± 1.3e-05 in experiment [3] (setting [6]). Besides, the “peptide microarray binding signal” value was determined as 0.000332 ± 2.6e-05 in experiment [4] (setting [5]) and 0.000865 ± 2.4e-05 in experiment [4] (setting [6]).
On to APAPKKGSKKAVT [H2B 7-19 A P A P Kac Kac G Sph Kac Kac A V T], for which the “peptide microarray binding signal” value in experiment [1] (peptide region: H2B 7-19, peptide modifications: H2BK11ac H2BK12ac H2BS14ph H2BK15ac H2BK16ac, binder concentration: 50 nM) is 0.00254 ± 2.9e-05; in experiment [1] (peptide region: H2B 7-19, peptide modifications: H2BK11ac H2BK12ac H2BS14ph H2BK15ac H2BK16ac, binder concentration: 500 nM) it was 0.00495 ± 8.6e-05; in experiment [2] (peptide region: H2B 7-19, peptide modifications: H2BK11ac H2BK12ac H2BS14ph H2BK15ac H2BK16ac, binder concentration: 10 nM) it was 0.00639 ± 0.00065; in experiment [2] (peptide region: H2B 7-19, peptide modifications: H2BK11ac H2BK12ac H2BS14ph H2BK15ac H2BK16ac, binder concentration: 100 nM) it was 0.00163 ± 1.7e-05; in experiment [3] (setting [7]) it was 0.00523 ± 0.00045; in experiment [3] (setting [8]), 0.00126 ± 2.2e-05. Further, the “peptide microarray binding signal” value in experiment [4] (setting [7]) turned out to be 0.000891 ± 6e-05; in experiment [4] (setting [8]), 0.00098 ± 1.7e-05.
Consider APAPKKGSKKAVT [H2B 7-19 A P A P Kac K G Sph Kac Kac A V T], for which the “peptide microarray binding signal” value in experiment [1] (peptide region: H2B 7-19, peptide modifications: H2BK11ac H2BS14ph H2BK15ac H2BK16ac, binder concentration: 50 nM) was found to be 0.00323 ± 0.00013; in experiment [1] (peptide region: H2B 7-19, peptide modifications: H2BK11ac H2BS14ph H2BK15ac H2BK16ac, binder concentration: 500 nM), 0.00167 ± 0.00033; in experiment [2] (peptide region: H2B 7-19, peptide modifications: H2BK11ac H2BS14ph H2BK15ac H2BK16ac, binder concentration: 10 nM), 0.00388 ± 8.9e-05; in experiment [2] (peptide region: H2B 7-19, peptide modifications: H2BK11ac H2BS14ph H2BK15ac H2BK16ac, binder concentration: 100 nM), 0.00269 ± 0.00017; in experiment [3] (setting [9]), 0.000245 ± 1e-05; in experiment [3] (setting [10]) it was 0.0012 ± 4.3e-05. Also, the “peptide microarray binding signal” value in experiment [4] (setting [9]) worked out at 0.000529 ± 1.3e-05; in experiment [4] (setting [10]) it was 0.000865 ± 1.8e-05.
As to APAPKKGSKKAVT [H2B 7-19 A P A P Kac Kac G S Kac K A V T], the “peptide microarray binding signal” value came out at 0.00809 ± 0.00032 in experiment [1] (peptide region: H2B 7-19, peptide modifications: H2BK11ac H2BK12ac H2BK15ac, binder concentration: 50 nM); 0.0163 ± 0.00026 in experiment [1] (peptide region: H2B 7-19, peptide modifications: H2BK11ac H2BK12ac H2BK15ac, binder concentration: 500 nM); 0.0198 ± 0.0062 in experiment [2] (peptide region: H2B 7-19, peptide modifications: H2BK11ac H2BK12ac H2BK15ac, binder concentration: 10 nM); 0.0125 ± 0.0012 in experiment [2] (peptide region: H2B 7-19, peptide modifications: H2BK11ac H2BK12ac H2BK15ac, binder concentration: 100 nM); 0.0168 ± 0.0011 in experiment [3] (setting [11]); 0.00325 ± 0.00019 in experiment [3] (setting [12]). The “peptide microarray binding signal” value turned out to be 0.00323 ± 0.00057 in experiment [4] (setting [11]) and 0.00248 ± 0.00015 in experiment [4] (setting [12]).
As to PEPAKSAPAPKKG [H2B 1-13 P E P A Kac S A P A P K K G], the “peptide microarray binding signal” value worked out at 0.005486 ± 3.9e-05 in experiment [1] (peptide region: H2B 1-13, peptide modifications: H2BK5ac, binder concentration: 50 nM); 0.0105 ± 0.00072 in experiment [1] (peptide region: H2B 1-13, peptide modifications: H2BK5ac, binder concentration: 500 nM); 0.0119 ± 0.00078 in experiment [2] (peptide region: H2B 1-13, peptide modifications: H2BK5ac, binder concentration: 10 nM); 0.0115 ± 0.00093 in experiment [2] (peptide region: H2B 1-13, peptide modifications: H2BK5ac, binder concentration: 100 nM); 0.00421 ± 0.0021 in experiment [3] (setting [13]); 0.00137 ± 4.9e-05 in experiment [3] (setting [14]). Further, the entries for the “peptide microarray binding signal” value in experiment [4] (setting [13]) and in experiment [4] (setting [14]) were 0.00192 ± 0.00022 and 0.0019 ± 0.00011, respectively.
